Compound activity deposited in PubChem BioAssay by National Center for Advancing Translational Sciences (NCATS).
Shown are actives, neighbours in structure and some others; about 1% of the full set was active somewhere.
RXFP1 antag: antagonists of human relaxin receptor RXFP1 | actives 0.59% (n = 350,000) | activity change, negative = inhibition, % at 57.5 µM | HEK293-RXFP1, relaxin-stimulated cAMP HTRF, 30 min; hits give low values | Q9HBX9;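 active = activity change of -60% or lower, but not beyond a set lower limit; inconclusive = change between -60% and -40%, or beyond the set limit; inactive = change above -40%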
RXFP1 agonist: RXFP1 (human) receptor agonism; actives 0.3% (n = 370,000); Q9HBX9; Potency, µM (titrated, usually from 57.5 µM), actives largely listed as activators; HEK293T-RXFP1 cAMP TR-FRET, 30 min; response scale: percent of porcine relaxin response, buffer zero; AID 2676; active = well fitted activation curve with a large enough effect; inconclusive = small, poorly fitted or top-dose-only effect; also: nearly all actives have a fitted effect of over 60% in size
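HEK293 cells stably expressing RXFP1, treated 30 min at 37C with compounds plus PDE4 inhibitor Ro 20174; cAMP measured by HTRF TR-FRET. Normalized to buffer and 29 nM porcine relaxin; EC50 by Hill fit.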
TSHR antagonist: antagonists of human thyroid stimulating hormone receptor; activity change, negative = inhibition, % at 11.5 µM; TSHR-expressing cells, TSH-stimulated cAMP HTRF, 2 h; hits give low values; actives 0.2% (n = 330,000);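 active = activity change below a set negative limit, meaning inhibition stronger than a set level, cut at about -70% in these data; inconclusive = activity change between two set negative limits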
Target sequence (P16473 whole entry, looked up): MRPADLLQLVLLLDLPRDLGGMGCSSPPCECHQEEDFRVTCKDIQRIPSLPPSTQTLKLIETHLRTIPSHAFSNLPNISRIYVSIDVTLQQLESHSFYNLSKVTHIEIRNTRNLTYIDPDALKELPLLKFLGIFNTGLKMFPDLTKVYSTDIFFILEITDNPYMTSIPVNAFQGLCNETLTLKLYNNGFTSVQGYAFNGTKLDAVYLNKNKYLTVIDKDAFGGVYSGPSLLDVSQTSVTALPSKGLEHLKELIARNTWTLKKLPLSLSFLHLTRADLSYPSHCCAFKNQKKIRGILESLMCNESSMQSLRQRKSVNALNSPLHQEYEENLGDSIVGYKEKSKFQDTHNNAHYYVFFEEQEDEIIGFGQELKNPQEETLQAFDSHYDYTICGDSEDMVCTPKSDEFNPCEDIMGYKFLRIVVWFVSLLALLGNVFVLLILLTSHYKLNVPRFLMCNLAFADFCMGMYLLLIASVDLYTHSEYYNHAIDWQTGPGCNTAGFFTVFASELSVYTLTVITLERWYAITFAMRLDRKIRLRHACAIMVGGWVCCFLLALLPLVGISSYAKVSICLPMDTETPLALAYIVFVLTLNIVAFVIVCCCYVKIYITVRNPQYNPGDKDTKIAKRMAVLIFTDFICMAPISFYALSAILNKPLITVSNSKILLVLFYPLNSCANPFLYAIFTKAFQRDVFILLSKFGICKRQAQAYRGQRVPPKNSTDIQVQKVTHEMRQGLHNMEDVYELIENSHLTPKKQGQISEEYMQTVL
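Competitive HTRF cAMP read-out (cryptate anti-cAMP antibody, cAMP-d2; 30 min, room temperature) in freshly harvested TSHR cells. Compounds added before TSH at EC80 (4nM final), followed by 2 hours' incubation at 37 deg C.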
gsp antag: antagonists of gsp mutant (McCune-Albright syndrome) | gsp-mutant cells, cAMP HTRF, 30 min | actives 0.4% (n = 340,000) | Potency, µM (highest dose often 76.9 µM), usual class: inhibitors | AID 624288; calls by dose curve; cell line not stated here;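 also: intracellular cAMP measured with PDE inhibitor Ro 20-1724 present during compound exposure; nearly all actives have a fitted effect of over 65% in size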
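Cells in G418 medium, seeded 16-24 h, 37C; buffer exchange to DPBS + 1 mM CaCl2, 0.5 mM MgCl2, 0.05% BSA; cpds in DMSO + […] (300 uM stock), 30 min 37C; HTRF cAMP detection.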
gsp ag: activates gsp, the McCune-Albright syndrome mutation; gsp mutant cells, cAMP HTRF, 30 min; Potency, µM (top dose mostly 76.9 µM), actives largely listed as activators; actives 0.13% (n = 340,000); AID 624287; active = well fitted activation curve with a large enough effect; inconclusive = small, poorly fitted or top-dose-only effect, or another doubt; inactive = no such curve, though single readings can be large or run the other way; cell line not stated here;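 also: phosphodiesterase inhibitor Ro 20-1724 added with compounds to block cAMP breakdown; nearly all actives have a fitted effect of over 60% in size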
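Cells stably selected in G418 were plated at 2000/well, grown 16-24 hr, then given compounds in DMSO with the PDE inhibitor […] (300 uM solution added) for 30 min at 37C; cAMP was read by HTRF.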
Large screens that a line does not name were inactive; ! = not confirmed by another sample.

Cc1nc2ccc(NC(=O)c3cnc(Cl)c(Cl)c3)cc2s1	gsp antag 8.91µM
Cc1cc(C)nc(N2CCC(C(=O)N3CCN(c4cc(Cl)ccc4C)CC3)CC2)n1	gsp antag 28.2µM, gsp ag inconclusive
Cc1ccc(S(=O)(=O)c2cc3c(=O)n4ccccc4nc3n(C3CCCC3)c2=N)cc1	RXFP1 antag -83.6
CN1C/C(=C/c2ccncc2)C(=O)/C(=C/c2ccncc2)C1	gsp ag inconclusive
O=C1c2cc(S(=O)(=O)NCCO)ccc2-c2ccc(S(=O)(=O)NCCO)cc21	none
Fc1ccc(-c2onc3ccc(C4OCCO4)cc23)cc1	gsp antag 11µM
COC(=O)C1C(=O)c2c([nH]c(C(=O)OC3CCCC3C)c2C)CC1C (stereo not given)	RXFP1 antag -63
Cc1nc2ccc(NC(=O)c3ccc(Br)o3)cc2s1	RXFP1 antag -91.8
CNC(=O)c1cc2ncc(C(F)(F)F)cc2s1	RXFP1 antag -82.4, gsp ag inconclusive
CCN1CCN(C(=O)c2cc(-c3ccc(Cl)s3)nc3ccccc23)CC1	gsp ag inconclusive
CC(C)CCNC(=O)c1ccc(Cn2c(=S)[nH]c3ccccc3c2=O)cc1	RXFP1 antag -73
NC(=O)NC1N=C([O][Al])NC1=O (stereo not given)	none (no result: RXFP1 agonist, TSHR antagonist, gsp antag, gsp ag)
O=C(NCCc1ccccc1)c1cccc2c1C(=O)N(C1CCCCC1)C2	gsp ag inconclusive
N#CCCn1nc(-c2ccc(Br)cc2)cc1Nc1ccccc1NC(=O)C(F)(F)F	gsp antag 32µM
CCCC(=O)Nc1ccc(O)c(C(C)=O)c1	none (no result: RXFP1 agonist, TSHR antagonist, gsp antag, gsp ag)
Cc1ccc(CNC(=O)CSc2ncc3c(n2)-c2ccc(Cl)cc2N(Cc2ccccc2)S3(=O)=O)cc1	RXFP1 agonist 28.2µM (no result: RXFP1 antag, TSHR antagonist, gsp antag, gsp ag)
O=C(O)C1Cc2ccccc2CN1C(=O)CSc1nnc2ccccn12 (stereo not given)	RXFP1 agonist 35µM
CCC1Sc2ccc(S(=O)(=O)CCC(=O)Nc3ccccc3Cl)cc2NC1=O (stereo not given)	TSHR antagonist -131
O=C(O)c1ccccc1C(=O)N1CCc2c([nH]c3ccccc23)C1C(F)(F)F (stereo not given)	none
Cc1ccc(NC(=O)[C@@H](C)NC(=O)[C@@H]2Cc3ccccc3CN2)cc1	none
CCc1ccccc1-n1cnc2cc(C(=O)NC3CCCCCC3)ccc21	none (no result: TSHR antagonist, gsp antag, gsp ag)
Cc1ccccc1S(=O)(=O)Cc1ccc(C(=O)NC2CC2)o1	gsp antag 28.2µM
Cc1cccc(N2CCN(C(=O)c3ccc(CS(=O)Cc4ccc(Cl)cc4)o3)CC2)c1C (stereo not given)	RXFP1 antag -78.5
O=C(c1cccc(C(F)(F)F)c1)N1CCc2c([nH]c3ccccc23)C1C(F)(F)F (stereo not given)	RXFP1 antag -92, gsp ag inconclusive
COc1ccc(CCNC(=O)c2cccc3c2C(=O)N(C2CCCCC2)C3)cc1OC	TSHR antagonist -78
Cc1cc(NC(=S)N(Cc2cccc(Br)c2)CC2CCC(C(=O)O)CC2)ccc1Cl (stereo not given)	gsp antag 28µM
COc1ccc(N=C2O/C(=C/c3sc(=S)n(CC4CCCO4)c3O)N=C2C#N)cc1 (stereo not given)	RXFP1 antag -88, gsp antag 35µM
CC(=O)[C@H]1CCC2C3CC=C4C[C@@H](OS(=O)(=O)O)CC[C@]4(C)C3CC[C@@]21C (stereo not given in full)	none (no result: RXFP1 antag, RXFP1 agonist, gsp antag, gsp ag)
O=C(NCc1cccnc1)C1CCN(S(=O)(=O)c2cc(Cl)ccc2Cl)CC1	RXFP1 antag -88
CCOc1ccc(Nc2nc(N)c(C(=O)c3ccccc3Cl)s2)cc1	RXFP1 agonist 25.1µM (no result: TSHR antagonist, gsp antag, gsp ag)
COc1ccc(C(=O)c2cn(Cc3ccc(F)cc3)c3ccc(C)cc3c2=O)cc1	none (no result: TSHR antagonist, gsp antag, gsp ag)
CCOC(=O)c1[nH]c2c(c1Cc1ccccc1OC)C(=O)CC(c1ccc(OC)cc1)C2 (stereo not given)	none (no result: TSHR antagonist, gsp antag, gsp ag)
CC(C)N1C(=O)S/C(=C/c2ccc3c(c2)n(C)c(=O)n3C)C1=O	gsp ag inconclusive
CCOc1ccc(C(=O)NCC(c2ccc(Cl)cc2)N2CCCCC2)cc1 (stereo not given)	none (no result: TSHR antagonist, gsp antag, gsp ag)
CCOC(=O)c1ccccc1NC(=O)NC(C)c1c(-n2cccc2)sc(C)c1C (stereo not given)	RXFP1 agonist inconclusive (no result: TSHR antagonist, gsp antag, gsp ag)
Cc1ccccc1S(=O)(=O)Cc1ccc(C(=O)NC2CCCC2)o1	none
COc1ccc(NC(=O)c2cnc(SCC(=O)Nc3nc4ccc(C)cc4s3)n(C)c2=O)cc1	none (no result: TSHR antagonist, gsp antag, gsp ag)
CCCCSc1nnc2c(n1)OC(c1ccc(Br)s1)Nc1ccccc1-2 (stereo not given)	none (no result: TSHR antagonist, gsp antag, gsp ag)
O=C(Nc1cccc([N+](=O)[O-])c1)c1cc2ccccc2cc1O	RXFP1 antag -69.5, TSHR antagonist inconclusive, gsp antag 14.1µM
O=[N+]([O-])c1ccc(-c2nnc3n2CCCCC3)cc1	gsp ag inconclusive
COc1ccc(NC(=O)Nc2nnc(-c3ccncc3)s2)cc1	gsp antag 35.5µM
Cc1ccc(C)c(N2CCN(C(=O)C3CCN(S(=O)(=O)c4c(C)noc4C)CC3)CC2)c1	none
CC1CCCC(N2CCN(S(=O)(=O)c3ccccc3)CC2)C1 (stereo not given)	TSHR antagonist -108
O=C(CN1CCN(C(=O)c2ccccc2)CC1)Nc1cc(S(=O)(=O)N2CCCC2)ccc1Cl	gsp antag inconclusive
CCC(CC)C(=O)NC1CC(=O)N(c2ccc3c(c2)OCCO3)C1 (stereo not given)	none (no result: RXFP1 antag, TSHR antagonist, gsp antag, gsp ag)
O=c1c2c(-c3ccc([N+](=O)[O-])cc3)csc2nc2n1CCC2	RXFP1 agonist inconclusive, gsp ag 22.4µM
CC(CN1CCOCC1)C(Cc1ccccc1)(Cc1ccccc1)C(=O)N1CCCC1 (stereo not given)	none (no result: RXFP1 agonist, TSHR antagonist, gsp antag, gsp ag)
COc1ccc(N2CCN(C(=O)C3CCN(c4nc5ccc(C)cc5[nH]4)CC3)CC2)cc1	none (no result: TSHR antagonist, gsp antag, gsp ag)
NS(=O)(=O)c1ccc(-c2ccc(/C=C3\C(=O)Nc4ccccc43)o2)cc1	none (no result: RXFP1 antag, gsp antag, gsp ag)
O=C(c1ccc(CS(=O)Cc2ccc(Cl)cc2)o1)N1CCN(c2ccc(F)cc2)CC1 (stereo not given)	none
Cc1ccc(CN(C(=O)COc2ccc(Cl)c(C)c2)C2CCS(=O)(=O)C2)o1 (stereo not given)	none (no result: TSHR antagonist, gsp antag, gsp ag)
CC1(C)OC(=O)C(=Cc2ccc(-c3ccc(S(N)(=O)=O)cc3)o2)C(=O)O1	RXFP1 antag -105, gsp antag inconclusive
Cc1cc(C)cc(N2CCn3c2nc2c3c(=O)n(CCc3ccccc3)c(=O)n2C)c1	none (no result: TSHR antagonist, gsp antag, gsp ag)
CCOc1cc(/C=C/C(=O)O)ccc1OCCOc1ccc(F)cc1	gsp antag inconclusive
O=C(Nc1ccc(Cl)cc1)Nc1cccc2nsnc12	gsp antag 39.8µM
O=[N+]([O-])c1ccc(N=Nc2c(Cl)cc(O)cc2Cl)cc1	TSHR antagonist -91.5, gsp antag 15.8µM
O=C(c1ccc(CS(=O)Cc2ccc(Cl)cc2)o1)N1CCN(c2cccc(Cl)c2)CC1 (stereo not given)	gsp antag 31.6µM
Cc1nc(Nc2ccc(Cl)c(Cl)c2)sc1C(=O)Nc1ccccc1	gsp antag 50.1µM
O=C(CSc1nc2c(c(=O)[nH]1)CN(Cc1ccc(F)cc1)CC2)Nc1cccc(C(F)(F)F)c1	none (no result: TSHR antagonist, gsp antag, gsp ag)
Cc1ccc(C)c(N2CCN(C(=O)C3CCN(c4nc(C)cc(C)n4)CC3)CC2)c1	gsp antag 35.5µM
COc1ccc(NC(=O)C2CCC(CNS(=O)(=O)c3cccc4nsnc34)CC2)cc1OC (stereo not given)	none (no result: TSHR antagonist, gsp antag, gsp ag)
